Reference: PubChem BioAssay (NCATS)
Values joined by “and” are separate entries in the source; they are usually repeats but may differ in a detail not shown here. Equal entries are not always repeated. Records with an inconclusive call do not appear. Entries that show only a call come without a potency. The source holds several records for some structures; these can differ, active in one and inactive in another. Active and inactive are the calls of the source. Unless noted, the call rests on the fitted dose curve; in most records, active means well fitted curve in the direction sought with a large enough effect; inconclusive means small, poorly fitted or top-dose-only effect, or another doubt; inactive means no such curve, though single readings can be large; an effect the other way counts as inactive or inconclusive.

Key:
[1] = molecular target: Cytochrome P450 2D6 (Homo sapiens) (UniProt P10635); assay: Cytochrome P450 family 2 subfamily D member 6 (CYP2D6) small molecule antagonists: luciferase biochemical (cell-free) qHTS assay (AID 1645840; active means well fitted curve in the direction sought with a large enough effect in the repeat runs; an effect the other way counts as inactive or inconclusive; further: nearly all actives have a fitted effect of over 55% in size; further: potency means the concentration at half of the fitted maximal effect); conditions: P450-Glo CYP2D6 enzyme, luciferin luminescence, 1 h; series mostly up to 57.4 µM
Chain of Cytochrome P450 2D6 (Homo sapiens) (P10635 whole entry, looked up): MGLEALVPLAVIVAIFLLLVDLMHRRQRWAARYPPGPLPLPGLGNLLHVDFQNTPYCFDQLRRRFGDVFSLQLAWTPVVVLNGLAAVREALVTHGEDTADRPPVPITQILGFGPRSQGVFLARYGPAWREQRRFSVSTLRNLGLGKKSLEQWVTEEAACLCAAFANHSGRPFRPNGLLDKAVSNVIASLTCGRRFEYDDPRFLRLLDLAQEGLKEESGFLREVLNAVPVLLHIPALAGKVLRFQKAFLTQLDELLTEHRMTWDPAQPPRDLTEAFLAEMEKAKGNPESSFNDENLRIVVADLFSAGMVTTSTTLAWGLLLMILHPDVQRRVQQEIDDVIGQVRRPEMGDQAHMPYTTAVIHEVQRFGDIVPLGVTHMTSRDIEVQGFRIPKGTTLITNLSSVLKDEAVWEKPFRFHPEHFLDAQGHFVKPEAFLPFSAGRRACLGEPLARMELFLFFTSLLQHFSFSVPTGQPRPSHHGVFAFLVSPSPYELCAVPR
In short: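 P450-Glo CYP2D6 system: proluciferin substrate converted by enzyme to luciferin, read by luminescence proportional to activity. Enzyme-substrate mix with compound 10 min at room temperature, then NADPH regeneration 1 h before detection reagent.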

[2] = molecular target: Cytochrome P450 2C9 (Homo sapiens) (UniProt P11712); assay: Cytochrome P450 family 2 subfamily C member 9 (CYP2C9) small molecule antagonists: luciferase biochemical (cell-free) qHTS assay (AID 1645842; active means well fitted curve in the direction sought with a large enough effect in the repeat runs; an effect the other way counts as inactive or inconclusive; further: nearly all actives have a fitted effect of over 55% in size; further: potency means the concentration at half of the fitted maximal effect); conditions: P450-Glo CYP2C9 enzyme assay, luciferin luminescence; series mostly up to 57.4 µM
Chain of Cytochrome P450 2C9 (Homo sapiens) (P11712 whole entry, looked up): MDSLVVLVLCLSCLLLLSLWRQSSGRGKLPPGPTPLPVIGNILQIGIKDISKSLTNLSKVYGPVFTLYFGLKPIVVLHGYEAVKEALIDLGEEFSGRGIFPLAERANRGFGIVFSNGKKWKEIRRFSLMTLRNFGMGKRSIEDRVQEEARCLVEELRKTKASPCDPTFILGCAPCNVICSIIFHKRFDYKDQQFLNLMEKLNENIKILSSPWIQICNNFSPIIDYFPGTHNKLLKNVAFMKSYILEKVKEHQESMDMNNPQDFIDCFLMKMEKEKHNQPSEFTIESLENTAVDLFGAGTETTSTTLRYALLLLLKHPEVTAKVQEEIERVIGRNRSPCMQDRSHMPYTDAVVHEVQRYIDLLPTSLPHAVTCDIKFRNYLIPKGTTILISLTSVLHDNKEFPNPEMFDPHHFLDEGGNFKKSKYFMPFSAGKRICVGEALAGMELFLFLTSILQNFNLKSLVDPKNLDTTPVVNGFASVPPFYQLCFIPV
In short: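 P450-Glo CYP2C9 system: proluciferin substrate with enzyme in mix containing 0.4% BSA, 10 min at room temperature, then NADPH regeneration solution added and incubated 1 h at 37C. Detection reagent stopped reaction; luminescence read after 20 min as RLU.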

Papain (Carica papaya) = Papain (Carica papaya) (UniProt P00784); assay: Primary qHTS assay for inhibitors of the protease papain (AID 1645873); conditions: papain Z-FR-AMC cleavage, AMC fluorescence; series mostly up to 49.8 µM;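 further: papain turnover of Z-FR-AMC read as the AMC fluorescence gain over 10 min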; further: potency means the concentration at half of the fitted maximal effect
Chain of Papain (Carica papaya) (P00784 whole entry, looked up, the tested form may be a part): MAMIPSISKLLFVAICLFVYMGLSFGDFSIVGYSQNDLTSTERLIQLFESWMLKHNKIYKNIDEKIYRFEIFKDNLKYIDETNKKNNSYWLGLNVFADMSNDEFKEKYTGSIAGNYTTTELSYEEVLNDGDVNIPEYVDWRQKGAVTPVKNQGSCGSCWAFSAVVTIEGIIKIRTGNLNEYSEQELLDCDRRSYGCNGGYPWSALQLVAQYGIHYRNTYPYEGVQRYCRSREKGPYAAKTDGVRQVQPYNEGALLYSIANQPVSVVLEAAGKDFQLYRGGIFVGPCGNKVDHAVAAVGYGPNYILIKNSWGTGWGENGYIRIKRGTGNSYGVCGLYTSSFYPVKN

[3] = Primary qHTS for inhibitors of nuclear receptor binding SET domain protein 2 (NSD2) in an isogenic RCH-ACV NSD2 p.E1099K mutant (9B) (AID 1645876); conditions: RCH-ACV NSD2 E1099K (9B) viability, CellTiter-Glo, 72 h; series mostly up to 44.9 µM; further: nearly all actives have a fitted effect of over 70% in size; further: potency means the concentration at half of the fitted maximal effect
[4] = Primary qHTS for inhibitors of nuclear receptor binding SET domain protein 2 (NSD2) in an RCH-ACV wild type WT cells (2C) (AID 1645877); conditions: RCH-ACV (leukaemia line) NSD2 WT (2C) viability, CellTiter-Glo, 72 h; series mostly up to 44.9 µM; further: nearly all actives have a fitted effect of over 70% in size; further: potency means the concentration at half of the fitted maximal effect
[5] = molecular target: Cytochrome P450 3A4 (Homo sapiens) (UniProt P08684); assay: Cytochrome P450 family 3 subfamily A member 4 (CYP3A4) small molecule antagonists: luciferase qHTS assay (AID 1645841; active means well fitted curve in the direction sought with a large enough effect in the repeat runs; an effect the other way counts as inactive or inconclusive; further: nearly all actives have a fitted effect of over 45% in size); conditions: P450-Glo CYP3A4 enzyme assay, luciferin luminescence; series mostly up to 57.4 µM
Chain of Cytochrome P450 3A4 (Homo sapiens) (P08684 whole entry, looked up): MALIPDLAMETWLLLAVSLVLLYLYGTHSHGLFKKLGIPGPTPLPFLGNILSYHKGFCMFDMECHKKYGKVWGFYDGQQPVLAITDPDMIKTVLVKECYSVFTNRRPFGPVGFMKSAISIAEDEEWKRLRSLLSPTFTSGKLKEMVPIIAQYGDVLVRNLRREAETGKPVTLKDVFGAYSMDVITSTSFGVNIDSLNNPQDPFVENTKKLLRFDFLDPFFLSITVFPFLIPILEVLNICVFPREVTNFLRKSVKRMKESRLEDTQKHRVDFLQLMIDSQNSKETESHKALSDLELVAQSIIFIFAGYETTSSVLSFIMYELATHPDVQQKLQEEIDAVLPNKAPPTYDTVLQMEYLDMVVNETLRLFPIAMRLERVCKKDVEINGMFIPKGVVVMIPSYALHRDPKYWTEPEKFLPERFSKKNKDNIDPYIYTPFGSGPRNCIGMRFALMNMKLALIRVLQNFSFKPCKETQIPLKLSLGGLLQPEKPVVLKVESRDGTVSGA
In short: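 P450-Glo CYP3A4 enzyme with proluciferin substrate was preincubated with DMSO-dissolved compounds for 10 min at room temperature. NADPH regeneration solution started a 1 h reaction. Detection reagent stopped it, and luminescence was read after 20 min.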

[6] = molecular target: N-terminal Xaa-Pro-Lys N-methyltransferase 1 (Homo sapiens) (UniProt Q9BV86); assay: Confirmatory qHTS for Inhibitors of N-terminal methyltransferase 1 (NTMT1): MTaseGlo Assay (AID 1645874); conditions: NTMT1 enzyme, MTase-Glo SAH luminescence; series mostly up to 100 µM; further: potency means the concentration at half of the fitted maximal effect; nearly all actives have a fitted effect of over 65% in size
Chain of N-terminal Xaa-Pro-Lys N-methyltransferase 1 (Homo sapiens) (Q9BV86 whole entry, looked up): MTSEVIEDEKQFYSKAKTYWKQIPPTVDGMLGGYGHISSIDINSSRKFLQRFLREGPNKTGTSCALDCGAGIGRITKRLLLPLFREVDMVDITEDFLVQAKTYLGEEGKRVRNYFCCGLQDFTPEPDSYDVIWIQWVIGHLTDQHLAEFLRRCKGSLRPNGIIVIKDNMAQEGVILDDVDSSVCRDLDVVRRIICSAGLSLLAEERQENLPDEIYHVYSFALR
In short: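 Room-temperature NTMT1 reaction, 30 min, with 100 uM SAM and 1 uM SPKRIA substrate; enzyme 125 nM. Read-out: MTase-Glo luminescence, normalized to no-enzyme and DMSO controls.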

Structure (SMILES): N[C@@H]1CONC1=O
- Potency [1]: inactive
- Potency [2]: inactive
- Potency (Papain (Carica papaya)): inactive
- Potency [3]: inactive
- Potency [4]: inactive

Structure (SMILES): CCc1cncnc1N1CCN(Cc2nc3ccc(C(F)(F)F)cc3[nH]2)CC1
- Potency [1]: 0.107 µM (active)
- Potency [2]: 0.477 µM (active)
- Potency (Papain (Carica papaya)): inactive

Structure (SMILES): c1ccc([C@H]2CN3CCSC3=N2)cc1
- Potency [1]: 30.9 µM (active)
- Potency [2]: inactive
- Potency (Papain (Carica papaya)): inactive
- Potency [3]: inactive

Structure (SMILES): CS(=O)(=O)c1cccc(CNc2nc(Nc3ccc4c(c3)CCC(=O)N4)ncc2C(F)(F)F)c1
- Potency [1]: inactive
- Potency [2]: 0.169 µM (active)
- Potency (Papain (Carica papaya)): inactive
- Potency [3]: 3.32 µM (active)
- Potency [4]: 3.32 µM (active)

Structure (SMILES): O=C1CCc2cc(OCCCCc3nnnn3C3CCCCC3)ccc2N1
- Potency [1]: inactive
- Potency [2]: 6.17 µM (active)
- Potency (Papain (Carica papaya)): inactive
- Potency [3]: inactive

Structure (SMILES): COc1cc2nccc(Oc3ccc(NC(=O)NC4CC4)c(Cl)c3)c2cc1C(N)=O
- Potency [1]: inactive
- Potency [2]: 12 µM (active)

Structure (SMILES): NC(N)=NC(=O)c1nc(Cl)c(N)nc1N
- Potency [1]: inactive
- Potency [2]: inactive
- Potency (Papain (Carica papaya)): 28.2 µM (active)

Structure (SMILES): N=c1nc(N2CCCCC2)cc(N)n1O
- Potency [1]: 7.76 µM (active)
- Potency [5]: inactive
- Potency [2]: inactive
- Potency (Papain (Carica papaya)): inactive
- Potency [3]: inactive
- Potency [4]: inactive

Structure (SMILES): Cc1cnc(NC(=O)C2=C(O)c3ccccc3S(=O)(=O)N2C)s1
- Potency [1]: inactive
- Potency [2]: 11 µM (active) and inactive
- Potency [3]: inactive

Structure (SMILES): S=C(NCc1ccc2c(c1)OCO2)N1CCN(c2ncnc3c2oc2ccccc23)CC1
- Potency [1]: 4.77 µM (active)
- Potency [2]: 2.13 µM (active)
- Potency [3]: 13.2 µM (active)
- Potency [4]: 8.17 µM (active)

Structure (SMILES): Cc1oncc1C(=O)Nc1ccc(C(F)(F)F)cc1
- Potency [2]: 13.8 µM (active)
- Potency (Papain (Carica papaya)): inactive
- Potency [3]: 10.6 µM (active) and 16.6 µM (active)

Structure (SMILES): Cn1cc(-c2ccc3nnc(C(F)(F)c4ccc5ncccc5c4)n3n2)cn1
- Potency [2]: 3.01 µM (active)

Structure (SMILES): Cc1ccc(-n2nc(C(C)(C)C)cc2NC(=O)Nc2ccc(OCCN3CCOCC3)c3ccccc23)cc1
- Potency [1]: 4.9 µM (active)
- Potency [2]: 9.77 µM (active)
- Potency [3]: 23.7 µM (active) and inactive

Structure (SMILES): Nc1ccc(S(=O)(=O)Nc2ccnn2-c2ccccc2)cc1
- Potency [1]: inactive
- Potency [3]: inactive

Structure (SMILES): NNCCc1ccccc1
- Potency [1]: 5.49 µM (active)
- Potency (Papain (Carica papaya)): inactive
- Potency [3]: inactive

Structure (SMILES): CC(C)OC(=O)C1=CN(C(=O)c2ccc(F)c(F)c2)CC(C)(C)c2c1[nH]c1ccccc21
- Potency [1]: inactive
- Potency [3]: inactive
- Potency [4]: inactive

Structure (SMILES): Clc1cccc(Cl)c1NC1=NCCN1
- Potency [2]: inactive
- Potency (Papain (Carica papaya)): inactive
- Potency [3]: inactive
- Potency [4]: inactive

Structure (SMILES): COc1cc2c(cc1OC)CN(CCc1ccc(NC(=O)c3cccc4c(=O)c5cccc(OC)c5[nH]c34)cc1)CC2
- Potency [2]: 3.01 µM (active)
- Potency [6]: 35.5 µM (active)
- Potency [3]: inactive
- Potency [4]: inactive

Structure (SMILES): COc1ccc(-c2oc3cc(OC)ccc3c2C(=O)c2ccc(C#N)cc2)cc1
- Potency [2]: 7.56 µM (active)

Structure (SMILES): N#Cc1ccc(C(c2ccc(C#N)cc2)n2cncn2)cc1
- Potency [1]: inactive
- Potency [3]: inactive
- Potency [4]: inactive

Structure (SMILES): COc1ccc(-c2c(-c3ccc(O)cc3O)n[nH]c2C)cc1
- Potency [1]: 4.47 µM (active)
- Potency [2]: 3.55 µM (active)
- Potency [3]: inactive
- Potency [4]: inactive

Structure (SMILES): CCN(CCCO)CCCOc1ccc2c(Nc3cc(CC(=O)Nc4cccc(F)c4)[nH]n3)ncnc2c1
- Potency [5]: inactive

Structure (SMILES): CNCc1ccc(-c2[nH]c3cc(F)cc4c3c2CCNC4=O)cc1
- Potency [5]: inactive
- Potency [2]: 6.01 µM (active)
- Potency [3]: 16.3 µM (active) and 11.8 µM (active)
- Potency [4]: 7.28 µM (active) and 7.42 µM (active)

Structure (SMILES): COc1ccc(CCN2CCN(CCCc3ccccc3)CC2)cc1OC
- Potency [1]: 8.49 µM (active)
- Potency [2]: inactive
- Potency [3]: inactive
- Potency [4]: inactive

Structure (SMILES): Cn1cnc2c(F)c(Nc3ccc(Br)cc3Cl)c(C(=O)NOCCO)cc21
- Potency [1]: inactive
- Potency [2]: 8.71 µM (active)
- Potency [3]: inactive

Structure (SMILES): NC[C@H](O)c1ccc(O)c(O)c1
- Potency [1]: inactive
- Potency [3]: inactive

Structure (SMILES): O=c1[nH]c(-c2ccc(C(F)(F)F)cc2)nc2c1CSCC2
- Potency [1]: inactive
- Potency [2]: 19 µM (active)
- Potency [3]: inactive

Structure (SMILES): CCC(C)n1ncn(-c2ccc(N3CCN(c4ccc(OC[C@H]5CO[C@](Cn6cncn6)(c6ccc(Cl)cc6Cl)O5)cc4)CC3)cc2)c1=O (stereo not given in full)
- Potency [1]: inactive
- Potency [2]: 11 µM (active)
- Potency [3]: 0.502 µM (active)
